Measured values: PubChem BioAssay AID1159580 (chemical genetic matrix, 2015)
Among all 5,500 compounds or so, about 2,000 (36%) were called active. Not shown: some 18% with an inconclusive outcome. Some of the results follow. Unmarked numbers belong to inactive results. Cut-off read from the data, not from the text of the source: active = normalized growth mostly below about 0.91 (no sharp cut-off); inconclusive = no clear call, values can overlap the other calls; inactive = mostly above about 0.92.

Assay: chemical genetic growth profiling, strain panel (AID 1159580);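 note: tested at 20 µM; growth read once vehicle control cultures reached saturation at 30 °C; 1 = growth at the plate median or of vehicle wells; lower values mean less growth of the strain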
Conditions: S. cerevisiae deletion strains, growth OD

CCC(C)C(=O)O[C@@H]1C[C@@]2(C)[C@H](c3ccoc3)OC(=O)CC23OC2(C)OC34[C@H](OC(=O)C(C)C)[C@@]3(O)[C@@H](OC(=O)C5(C)OC5C)[C@@]5(C)C[C@]3(O)[C@@](C)([C@H]5CC(=O)OC)C14O2 (some centres not stated)
normalized growth (locus YJR066W, strain TOR1, active compounds read low): 0.979 | normalized growth (locus YJR075W, strain HOC1, active compounds read low): 1.02 | normalized growth (locus YKL009W, strain mrt4, active compounds read low): 0.972 | normalized growth (locus YKL068W, active compounds read low): 1 | normalized growth (locus YKL085W, strain MDH1 (second series), active compounds read low): 1 | normalized growth (locus YKL085W, strain MDH1, active compounds read low): 1 | normalized growth (locus YKL160W, strain elf1, active compounds read low): 0.966 | normalized growth (locus YKL190W, strain CNB1, active compounds read low): 0.999 | normalized growth (locus YKR001C, strain vps1, active compounds read low): 0.996 | normalized growth (locus YKR026C, strain gcn3, active compounds read low): 1 | normalized growth (locus YKR091W, strain srl3, active compounds read low): 0.996 | normalized growth (locus YLL001W, strain dnm1, active compounds read low): 1 | normalized growth (locus YLL026W, active compounds read low): 1 | normalized growth (locus YLL041C, strain sdh2, active compounds read low): 0.988 | normalized growth (locus YLR027C, strain aat2, active compounds read low): 1.01 | normalized growth (locus YLR039C, strain RIC1, active compounds read low): 0.774 | normalized growth (locus YLR058C, strain SHM2, active compounds read low): 1.01 | normalized growth (locus YLR102C, strain apc9, active compounds read low): 1.01 | normalized growth (locus YLR113W, strain HOG1, active compounds read low): 1.01 | normalized growth (locus YLR221C, strain rsa3, active compounds read low): 0.994 | normalized growth (locus YLR258W, strain gsy2, active compounds read low): 0.983 | normalized growth (locus YLR262C, strain YPT6 (second series), active compounds read low): 0.647 (active) | normalized growth (locus YLR268W, strain sec22, active compounds read low): 0.958 | normalized growth (locus YLR320W, strain mms22, active compounds read low): 0.999 | normalized growth (locus YLR342W, strain FKS1, active compounds read low): 1.01 | normalized growth (locus YLR357W, strain rsc2, active compounds read low): 1.03 | normalized growth (locus YLR370C, strain arc18, active compounds read low): 0.996 | normalized growth (locus YLR371W, strain rom2, active compounds read low): 1.01 | normalized growth (locus YLR384C, strain iki3, active compounds read low): 1.01 | normalized growth (locus YLR418C, strain cdc73, active compounds read low): 1.04 | normalized growth (locus YML016C, strain PPZ1, active compounds read low): 1.01 | normalized growth (locus YML032C, strain rad52, active compounds read low): 0.98 | normalized growth (locus YML120C, strain ndi1, active compounds read low): 1.01 | normalized growth (locus YML124C, strain tub3, active compounds read low): 0.998 | normalized growth (locus YMR058W, strain fet3, active compounds read low): 1.01 | normalized growth (locus YMR078C, strain ctf18, active compounds read low): 0.999 | normalized growth (locus YMR125W, strain sto1, active compounds read low): 1.01 | normalized growth (locus YMR129W, active compounds read low): 0.99 | normalized growth (locus YMR205C, strain PFK2, active compounds read low): 0.975 | normalized growth (locus YMR223W, strain ubp8, active compounds read low): 1.01 | normalized growth (locus YMR231W, strain pep5, active compounds read low): 0.992 | normalized growth (locus YMR307W, strain GAS1, active compounds read low): 1.01 | normalized growth (locus YNL067W, strain RPL9B, active compounds read low): 1.05 | normalized growth (locus YNL071W, strain lat1, active compounds read low): 1.02 | normalized growth (locus YNL128W, strain TEP1, active compounds read low): 0.99 | normalized growth (locus YNL153C, strain GIM3, active compounds read low): 1.07 | normalized growth (locus YNL183C, strain NPR1, active compounds read low): 0.988 | normalized growth (locus YNL209W, strain ssb2, active compounds read low): 1.02 | normalized growth (locus YNL233W, strain BNI4, active compounds read low): 1.04 | normalized growth (locus YNL248C, strain rpa49, active compounds read low): 1.03 | normalized growth (locus YNL250W, strain rad50, active compounds read low): 1.05 | normalized growth (locus YNL271C, strain bni1, active compounds read low): 1.01 | normalized growth (locus YNL298W, strain CLA4, active compounds read low): 1.02 | normalized growth (locus YNL307C, strain MCK1, active compounds read low): 1.01 | normalized growth (locus YNL322C, strain KRE1 (second series), active compounds read low): 1 | normalized growth (locus YNL322C, strain KRE1, active compounds read low): 1 | normalized growth (locus YNR049C, strain mso1, active compounds read low): 1.01 | normalized growth (locus YNR052C, strain pop2, active compounds read low): 1.03 | normalized growth (locus YOL012C, strain htz1): 0.642 | normalized growth (locus YOL147C, strain pex11, active compounds read low): 0.999 | normalized growth (locus YOR001W, strain rrp6, active compounds read low): 1 | normalized growth (locus YOR061W, strain CKA2, active compounds read low): 0.987 | normalized growth (locus YOR069W, strain VPS5, active compounds read low): 1 | normalized growth (locus YOR070C, strain gyp1, active compounds read low): 1.02 | normalized growth (locus YOR080W, strain dia2, active compounds read low): 1.01 | normalized growth (locus YOR083W, strain WHI5, active compounds read low): 1.01 | normalized growth (locus YOR106W, strain vam3, active compounds read low): 0.998 | normalized growth (locus YOR136W, strain idh2, active compounds read low): 1.01 | normalized growth (locus YOR144C, strain elg1, active compounds read low): 0.998 | normalized growth (locus YOR184W, strain ser1, active compounds read low): 0.971 | normalized growth (locus YOR231W, strain MKK1, active compounds read low): 0.991 | normalized growth (locus YOR265W, strain rbl2, active compounds read low): 0.984 | normalized growth (locus YOR270C, strain vph1, active compounds read low): 0.777 (active) | normalized growth (locus YOR290C, strain snf2, active compounds read low): 1 | normalized growth (locus YOR316C, strain cot1, active compounds read low): 0.999 | normalized growth (locus YPL051W, strain arl3, active compounds read low): 0.983 | normalized growth (locus YPL055C, strain LGE1, active compounds read low): 0.979 | normalized growth (locus YPL078C, strain atp4, active compounds read low): 0.992 | normalized growth (locus YPL106C, strain sse1, active compounds read low): 1.06 | normalized growth (locus YPL240C, strain hsp82, active compounds read low): 1 | normalized growth (locus YPL241C, strain CIN2, active compounds read low): 0.983 | normalized growth (locus YPL256C, strain CLN2, active compounds read low): 1.04 | normalized growth (locus YPR119W, strain clb2, active compounds read low): 1.01 | normalized growth (locus YPR141C, strain kar3, active compounds read low): 1.01 | normalized growth (locus YPR163C, strain tif3, active compounds read low): 1.01 | normalized growth (locus YPR167C, strain met16, active compounds read low): 1.01 | normalized growth (strain wtn01, active compounds read low): 0.982
